In PubChem BioAssay (NCI) one finds growth data, which are given here for 16 molecules.

Holding throughout (assay): NCI-60 one-dose screen, 48 h (100 = growth as untreated, 0 = no growth, -100 = all killed)
Conditions in all cases: 10 µM unless noted

Test [1] concerns T-47D breast.
Test [2] concerns BT-549 breast.
For test [3], the system named is MDA-MB-435 melanoma.
Test [4] concerns SW-620 colon.
In test [5] the test system is MCF7 breast.
In test [6] the test system is HCT-116 colon.
Test [7] relates to HCC-2998 colon.
The subject of test [8] is KM12 colon.

Molecules are shown by their SMILES. The panel holds about 83,000 compounds, 20% with a hit somewhere; the sample as a whole holds those more often.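 Step 1: grow cells in 96-well plates. Step 2: add test compound at a single concentration. Step 3: incubate 48 h. Step 4: record percent growth.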 Values without a mark were called inactive. Active and inactive are the calls of the source. The calls were made as follows: active = growth percent below 10; inactive = the rest.

As to `CCNCCNc1cc(-c2ccc(C(F)(F)F)cc2)c(C#N)c2nc3ccccc3n12`, the growth in test [1] was -59.4% (active); in test [2], -73.9% (active); in test [3] it was -96.9% (active); in test [4], -73.7% (active); in test [5] it was -71.6% (active); in test [6], -95.4% (active). For the same molecule, the results for the growth in test [7] and in test [8] were -99.6% (active) and -85.1% (active), respectively.

`COc1ccc(Nc2ncc(Br)c(NCCCNC(=O)C3CCCC3)n2)cc1`: the growth in test [1] was 77.5%; in test [2], 40.4%; in test [3], 63%; in test [4] it was 41.2%; in test [5], 41.8%; in test [6], 23.6%. The growth in test [7] is 69.7%; in test [8] it was 23%.

Take `COc1ccc(C(O)c2cc3c(N)c(C(=O)Nc4cccc(Br)c4)sc3nc2C)cc1` (stereo not drawn): the growth in test [1] was 53.2%; in test [2] it was 3.53% (active); in test [3] it was -33.4% (active); in test [4] it was 23.7%; in test [5] it was 9.88% (active); in test [6], 6.39% (active). The growth was -33.9% (active) in test [7] and 0.956% (active) in test [8].

`Cc1cccc(CNc2c3ccccc3nc3ccccc23)c1`: the growth was 25.3% in test [1]; 67.3% in test [2]; 29.1% in test [3]; 17.2% in test [4]; 6.23% (active) in test [5]; 9.81% (active) in test [6]. For the same molecule, the growth in test [7] was 3.58% (active); in test [8] it was 25.6%.

As to `Ic1ccc(OCCCCn2ccnc2)cc1`, the growth in test [1] is 77.6%; in test [2], 88.4%; in test [3], 73%; in test [4] it was 58.1%; in test [5], 89.7%; in test [6] it was 65.9%. The figures for the growth in test [7] and in test [8] were 68.1% and 97.6%, respectively.

Regarding `O=C(N/N=C/c1ccc(Cl)cc1)c1[nH]c2ccc(Cl)cc2c1-c1ccccc1`, the growth in test [1] is 73.9%; in test [2] it was 10.2%; in test [3], -33.3% (active); in test [4], 37.5%; in test [5], 13.5%; in test [6] it was 7.64% (active). The growth in test [7] is 26.4%; in test [8], 4.94% (active).

Turning to `CC(C)COc1nc2c(c(=O)n(C)c(=O)n2C)n1C`, the growth in test [1] was 88.6%; in test [2] it was 103%; in test [3], 104%; in test [4], 102%; in test [5], 86.4%; in test [6] it was 107%. Besides, the growth is 102% in test [7] and 99.5% in test [8].

Turning to `O=C1C(Cl)=C(NCCCCCCNC2=C(Cl)C(=O)c3ccccc3C2=O)C(=O)c2ccccc21`, the growth is 90.7% in test [1]; 91.2% in test [2]; 79.4% in test [3]; 73.3% in test [4]; 81.6% in test [5]; 88% in test [6]. The growth is 103% in test [7] and 98.1% in test [8].

Consider `CC(C)(C)[Si](C)(C)OC1[C@@H](CNC(=O)NC(=O)NC(N)=O)O[C@@H](n2cnc3c(NC(=O)Nc4ccccc4)ncnc32)[C@H]1O[Si](C)(C)C(C)(C)C` (stereo partly drawn), for which the growth in test [1] is 82.8%; in test [2], 95.4%; in test [3] it was 68.9%; in test [4], 55.9%; in test [5], 57.9%; in test [6], 20.5%. The values for the growth in test [7] and in test [8] were 85.8% and 61.5%, respectively.

With `COc1c(B(O)O)cccc1-c1nc2c(F)cc3[nH]ncc3c2c2c1CCCC2`, the growth was 8.61% (active) in test [1]; -46.1% (active) in test [2]; 8.04% (active) in test [3]; 1.12% (active) in test [4]; -3.83% (active) in test [5]; 2.84% (active) in test [6]. The results for the growth in test [7] and in test [8] were 1.17% (active) and -12.1% (active), respectively.

For `O=C(CN1CCCCC1)Nc1nc(-c2cc3ccccc3oc2=O)cs1`, the growth in test [1] is 87.7%; in test [2] it was 100%; in test [3] it was 104%; in test [4], 99.2%; in test [5], 88.7%; in test [6], 101%. The figures for the growth in test [7] and in test [8] were 104% and 99.9%, respectively.

As for `COc1cc2oc(-c3cccc(NC(=O)c4ccccc4)c3)cc(=O)c2c(OC)c1OC`, the growth in test [1] is 50.2%; in test [2], 74.1%; in test [3] it was 80.7%; in test [4] it was 91.5%; in test [5], 77.3%; in test [6] it was 67.7%. Besides, the growth is 87.8% in test [7] and 64.4% in test [8].

In the case of `CCCCCCCCCCCCCCCCOCCCOP(=O)(O)C1CCCN(O)C1=O` (stereo not drawn), the growth in test [1] is 43.2%; in test [2] it was 32.2%; in test [3], 14.3%; in test [4], 20.9%; in test [5], 18.5%; in test [6] it was 14.5%. The growth is 3.73% (active) in test [7] and 7.79% (active) in test [8].

For the molecule `N#CC(C#N)N=Nc1ccc(Br)cc1`, the growth in test [1] is 8.56% (active); in test [2], 49.2%; in test [3] it was 71.7%; in test [4], 18.4%; in test [5] it was 19.4%; in test [6], 13.4%. Moreover, the values for the growth in test [7] and in test [8] were 46% and 80.8%, respectively.

As to `Nc1c(C(=O)Nc2ccccc2F)sc2nc3c(cc12)CCCC3`, the growth in test [1] was 41.9%; in test [2] it was 56.8%; in test [3] it was -7.54% (active); in test [4] it was 25.3%; in test [5], 18%; in test [6], 23.7%. Moreover, the growth is 57.7% in test [7] and 27.6% in test [8].

For the molecule `C=C(C)[C@@H]1CC[C@]2(CO)CC[C@]3(C)[C@H](CC[C@@H]4[C@@]5(C)CC[C@H](NCO)C(C)(C)[C@@H]5CC[C@]43C)[C@@H]12`, the growth in test [1] was -42.9% (active); in test [2] it was 74.3%; in test [3] it was -84.5% (active); in test [4] it was -79.7% (active); in test [5] it was -62.8% (active); in test [6], -62.1% (active). Further, the results for the growth in test [7] and in test [8] were -63.3% (active) and -77.5% (active), respectively.
